# High-throughput results deposited in PubChem BioAssay by National Center for Advancing Translational Sciences (NCATS).
# ALOX12 inh: ALOX12 (human) lipoxygenase inhibition; AID 1671190; purified 12hLO, xylenol orange hydroperoxide absorbance; 580,000 tested, 1.1% active; P18054; Potency, µM (doses to about 108 µM), inactives show at the top dose activity change, negative = inhibition, most hits filed as inhibitors; note: potency is the fitted concentration of half-maximal effect; % is set by controls: 0 for no effect and ±100 for the full control effect
#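 Purified human 12hLO at 150 nM in 25 mM Hepes, 0.01% Triton X-100, pH 7.0, preincubated 15 min at room temperature with compound. Reaction started with 40 uM arachidonic acid, 30 min at room temperature. Hydroperoxide measured by Fe-xylenol orange, 573/405 nm absorbance ratio.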
# PLK1 PBD block: inhibitors of human PLK1 polo-box domain binding; P53350; Plk1 PBD binding of FITC phosphopeptide, fluorescence polarization; Potency, µM, for the others: max response, negative = inhibition, usual class: inhibitors; 360,000 tested, 2.8% active; note: potency is the fitted concentration of half-maximal effect; series mostly up to about 57 µM; % is set by controls: 0 for no effect and ±100 for the full control effect; nearly all actives have a fitted effect of over 65% in size
# GCN5L2 inh: blocks human GCN5L2 histone acetyltransferase. Potency, µM (series often up to 58.9 µM), for the others: at the top dose activity change, negative = inhibition, most hits filed as inhibitors. Q92830. 390,000 tested, 0.21% active. GCN5L2 HAT assay, ThioGlo1 CoA-SH fluorescence; note: potency is the fitted concentration of half-maximal effect; % is set by controls: 0 for no effect and ±100 for the full control effect
#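 GCN5L2 (20nM final) in 50mM HEPES, 0.1mM EDTA pH 7.5, 0.01% Tween-20 was preincubated 15 min at room temperature with compound, then given ThioGlo1 (50uM), H3(1-25) peptide (75uM) and acetyl-CoA (70uM); CoA-thiol fluorescence (Ex340/Em540) was read at 0 and 20 min.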
# VDR inhibitor: blocks the human vitamin D receptor; AID 504847; 400,000 tested, 0.93% active; Potency, µM, for the others: max response, negative = inhibition, actives largely listed as inhibitors; VDR-SRC2-3 peptide fluorescence polarization, 2 h; note: potency is the fitted concentration of half-maximal effect; % is set by controls: 0 for no effect and ±100 for the full control effect
# Target sequence (P11473 whole entry, looked up): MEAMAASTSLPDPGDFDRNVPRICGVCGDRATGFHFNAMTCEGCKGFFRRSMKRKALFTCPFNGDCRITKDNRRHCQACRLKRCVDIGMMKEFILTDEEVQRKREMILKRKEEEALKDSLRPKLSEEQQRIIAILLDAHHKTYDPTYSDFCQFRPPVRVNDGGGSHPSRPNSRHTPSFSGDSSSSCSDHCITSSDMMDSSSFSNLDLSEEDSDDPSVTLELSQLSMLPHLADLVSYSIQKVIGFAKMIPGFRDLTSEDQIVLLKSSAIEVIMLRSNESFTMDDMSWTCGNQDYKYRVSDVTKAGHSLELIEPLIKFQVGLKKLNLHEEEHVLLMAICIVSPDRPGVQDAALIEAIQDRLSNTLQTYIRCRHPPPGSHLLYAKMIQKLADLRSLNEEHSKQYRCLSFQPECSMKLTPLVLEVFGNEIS
#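 Two reagent solutions held at 4 deg C in the dark were dispensed, compounds pinned at 23 nl, and the mixture incubated 2 h at room temperature. Read-out: fluorescence polarization of VDR–SRC2-3 peptide binding.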
# USP1 UbRho: blocks human USP1/UAF1 cleavage of Ub-Rhodamine | shares compounds with VDR inhibitor | Ub-Rhodamine cleavage, fluorescence kinetic read | Potency, µM (titrated, usually from 56.8 µM), for inactives: top-dose activity change, negative = inhibition, usual class: inhibitors | 50 tested, 50% active | AID 540327
# VDR inh confirm: inhibits human vitamin D receptor, primary hit validation; shares compounds with VDR inhibitor; VDR-coactivator inhibition assay, qHTS confirmation; Potency, µM, hits mostly inhibitors; 840 tested, 89% active; note: potency is the fitted concentration of half-maximal effect
# VDR FP: blocks human VDR-coactivator binding in fluorescein assay; shares compounds with VDR inhibitor; VDR-coactivator binding, fluorescein fluorescence polarization; Potency, µM (titrated, usually from 57.1 µM), inactives show top-dose activity change, negative = inhibition, most hits filed as inhibitors; 840 tested, 48% active; note: potency is the fitted concentration of half-maximal effect
# VDR bla: confirmation of human vitamin D receptor inhibitors in reporter cells. shares compounds with VDR inhibitor. VDR beta-lactamase reporter cells, FRET ratio; cells co-treated with VDR agonist LG190178. Potency, µM (top dose mostly 46.1 µM), for inactives: at the highest dose activity change, negative = inhibition, usual class: inhibitors. 840 tested, 23% active. AID 602202; note: potency is the fitted concentration of half-maximal effect; % is set by controls: 0 for no effect and ±100 for the full control effect
# VDR viability: counter-screen for vitamin D receptor inhibitors: cytotoxicity | shares compounds with VDR inhibitor | cytotoxicity counter-screen, cell viability, qHTS | Potency, µM (top dose mostly 48.3 µM), for the others: at the top dose activity change, negative = cytotoxicity, most hits filed as cytotoxic | 840 tested, 18% active | AID 602204;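 note: potency is the fitted concentration of half-maximal effect; plate controls were DMSO for no effect and high-concentration cycloheximide for full effect; nearly all actives have a fitted effect of over 75% in size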
# TbPYK inh: Trypanosoma brucei pyruvate kinase inhibition, cherry-pick confirmation | recombinant TbPYK, Kinase-Glo ATP luminescence | AID 720569 | shares compounds with PLK1 PBD block | Potency, µM (top dose mostly 76.9 µM), inactives show top-dose activity change, negative = inhibition, usual class: inhibitors | 890 tested, 67% active; note: potency is the fitted concentration of half-maximal effect; % is set by controls: 0 for no effect and ±100 for the full control effect; nearly all actives have a fitted effect of over 70% in size
# TbPYK orthogonal: TbPYK inhibition, orthogonal confirmation; AID 720584; recombinant TbPYK, ADP-Glo luminescence, 60 min; 890 tested, 62% active; Potency, µM (highest dose often 76.9 µM), for inactives: at the top dose activity change, negative = inhibition, actives largely listed as inhibitors; shares compounds with PLK1 PBD block; note: potency is the fitted concentration of half-maximal effect; % is set by controls: 0 for no effect and ±100 for the full control effect; nearly all actives have a fitted effect of over 75% in size
# Active calls of the source: *; ? = inconclusive; / = no result given; [ ] = another dose, or the depositor's remark. Shown are actives, neighbours in structure and some others; about 3% of the full set was active somewhere. Calls come from the whole dose curve; as a rule, active = well fitted curve in the direction sought with a large enough effect; inconclusive = small, poorly fitted or top-dose-only effect, or another doubt; inactive = no such curve, though single readings can be large; an effect the other way counts as inactive or inconclusive.
SMILES,ALOX12 inh,PLK1 PBD block,GCN5L2 inh,VDR inhibitor,VDR inh confirm,VDR FP,VDR bla,VDR viability,others
O=C1NC(=S)NC(=O)C1=Cc1ccc(Br)s1,16µM*,2.1µM*,?,22µM*,4.2*,?,?,?,TbPYK inh=10µM*;TbPYK orthogonal=16µM*
CCC12CN3CC(CC)(CN(C1)C3c1ccccn1)C2=O (centres undefined),70%,/,3%,12%,/,/,/,/,
CCOc1ccc(N2C(=O)NC(=O)/C(=C\c3ccccc3[N+](=O)[O-])C2=O)cc1,?,9.5µM*,-5%,32µM*,9.5*,?,9%,-11%,
O=C1CCCCC1CN1CCCCC1 (centres undefined),-6%,/,-1%,2%,/,/,/,/,
N#Cc1ccccc1CN1CCN(c2ccccc2)CC1,3%,/,/,/,/,/,/,/,
CN1C(=O)N(C)C(=O)C2(Sc3ccccc3C2=O)C1=O,?,5.3µM*,0%,35µM*,3.4*,3.5µM*,31%,-7%,TbPYK inh=5µM*;TbPYK orthogonal=?
CCOc1c(P(=S)(N(C)C)N(C)C)c(C)nn1-c1ccccc1,378%,-9%,-19%,5%,/,/,/,/,
Cc1cccc(OCC(=O)N2CCC3(CC2)c2nccn2-c2ccccc2CN3C)c1,44%,/,/,/,/,/,/,/,
COc1ccc(-n2nc(C)c3c2NC(=O)CSC3c2cccc(O)c2)cc1 (centres undefined),-64%,/,/,/,/,/,/,/,
OCCN1CCN(CCCN2c3ccccc3Sc3ccc(C(F)(F)F)cc32)CC1,?,-27%,-9%,-2%,/,/,/,/,USP1 UbRho=?
C[N+](C)(C)CC1CCCCC1=O (centres undefined),13µM*,/,/,/,/,/,/,/,
O=C1NC(=O)C(CCc2ccncc2)(CCc2ccncc2)C(=O)N1CCc1ccc(F)cc1,8%,-1%,-3%,1%,/,/,/,/,
Nc1ccc(N=Nc2ccc(-c3ccc(N=Nc4c(S(=O)(=O)O)cc5cc(S(=O)(=O)O)c(N=Nc6ccccc6)c(O)c5c4N)cc3)cc2)c(N)c1,13%,/,/,/,/,/,/,/,
CS(=O)(=O)c1ncc(Cl)c(C(=O)Nc2ccc3ccccc3c2)n1,-2%,9.5µM*,-7%,13µM*,8.4*,?,16µM*,?,
c1ccc(C2=NOC3(CCCN(Cc4ccccn4)C3)C2)cc1 (centres undefined),-7%[6.33 µM],/,/,/,/,/,/,/,
Nc1nc(Sc2ccc([N+](=O)[O-])c3nonc23)c2[nH]cnc2n1,32µM*,1.5µM*,/,14µM*,3.4*,?,?,11µM*,
COc1ccc(-n2c(O)c(/C=C3\C=Nc4ccc(Br)cc43)c(=O)[nH]c2=O)c(OC)c1,-2%,2.1µM*,6%,50µM*,17*,?,?,?,
O=S(=O)(NC[C@H]1C[C@@H]2CCN1C[C@@H]2CN1CCCC1)c1ccc(Cl)cc1,11%[176 µM],/,/,/,/,/,/,/,
COc1ccc([N+](=O)[O-])c(S(=O)(=O)c2ccc(Cl)cc2)n1,-24%,3µM*,-12%,32µM*,3*,?,7.3µM*,?,
Cc1nccc(N2CCN(C)C3(CCC(=O)N(C)CC3)C2)n1 (centres undefined),14%,/,/,/,/,/,/,/,
CCCCn1c(NC(=O)c2ccc(Br)o2)c(C(=O)OCC)c2nc3ccccc3nc21,-10%,?,-12%,?,2.5*,1.4µM*,?,?,
CCN(CC)C(=O)N[C@H]1C=C2c3cccc4[nH]cc(c34)C[C@@H]2N(C)C1,/,/,-4%[21.4 µM],-9%,/,/,/,/,USP1 UbRho=-9%
COCCN1CCC(N2CCN(C(=O)Cc3c(F)cccc3Cl)CC2)C1=O (centres undefined),81%,/,/,/,/,/,/,/,
COC(=O)[C@@H]1[C@@H](C(=O)OC)C2(c3ccccc3-c3ccccc32)N(c2ccc(Cl)cc2)N1C#N,-5%,-18%,-5%,?,/,/,/,/,
CCN1C(=O)/C(=C\C(=O)c2cccs2)c2cc(Br)ccc21,?,5.3µM*,-17%,35µM*,6.7*,?,?,?,
SMILES,ALOX12 inh,PLK1 PBD block,GCN5L2 inh,VDR inhibitor,VDR inh confirm,VDR FP,VDR bla,VDR viability,others
Cc1ccc(OP2(=O)Nc3cc(C)c(C)cc3S2)cc1 (centres undefined),20µM*,1.7µM*,/,7.9µM*,6.7*,?,7%,-12%,
CCC(C)c1ccc(N2C(=O)NC(=O)/C(=C/c3cccn3CCOc3ccc(C)cc3)C2=O)cc1 (centres undefined),?,-27%,30%,26%,/,/,/,/,
Cn1c(O)c(C(=Nc2ccccc2)SCc2ccc(Cl)cc2)c(=O)n(C)c1=O,16µM*,27µM*,3%,?,/,/,/,/,
CC[C@@]1(O)C(=O)OCc2c1cc1n(c2=O)Cc2cc3cc(O)ccc3nc2-1,?,/,?,0%,/,/,/,/,
CN1C2CCC1/C(=C/c1ccccn1)C(=O)/C2=C\c1ccccn1,17%,27µM*,-6%,28µM*,2.7*,?,2.1µM*,21µM*,
COC(=O)C[C@]1(C(=O)OC)CN(C#N)N(c2ccc(Cl)cc2)C12c1ccccc1-c1ccccc12,-26%,-10%,-10%,20µM*,?,6.3µM*,3.7µM*,2.9µM*,
O=C1N(Cc2ccccn2)C[C@H]2CN(Cc3cccnc3)CCN12,115%[176 µM],/,/,/,/,/,/,/,
O=C1c2ccccc2-c2cc3ccccc3cc21,?,5%,/,-17%,/,/,/,/,
O=C1C=C(N2CC2)c2ccccc2C1=O,?,15µM*,/,/,/,/,/,/,
